Assay results: the supplement of paper PMC6555819

What was measured:
Test in all cases: PBM binding z-score (relative to random genomic background probes); higher = stronger binding; sequences stand for … in GC…GCGATTGACAGCGTAGAATGAAGG
[1] = test system: FXR:RXRa (NR concentration 270 nM, RXRa partner concentration 90 nM)
Method in brief: (§1)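 Binding z-scores take random background probes as their reference. They come from custom Agilent 4×180K protein-binding microarrays incubated 1 h with ligand-free nuclear receptor dimers, with antibodies against each partner (one per run) detecting binding. Scanned fluorescence was regression-normalized.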

[2] = test system: LXRa:RXRa (NR concentration 270 nM, RXRa partner concentration 90 nM)
Method in brief: as §1

[3] = test system: LXRa homodimer (NR concentration 270 nM)
Method in brief: as §1

[4] = test system: LXRb:RXRa (NR concentration 270 nM, RXRa partner concentration 90 nM)
Method in brief: as §1

[5] = test system: LXRb homodimer (NR concentration 270 nM)
Method in brief: as §1

[6] = test system: PPARa:RXRa (NR concentration 270 nM, RXRa partner concentration 90 nM)
Method in brief: as §1

[7] = test system: PPARg:RXRa (NR concentration 180 nM, RXRa partner concentration 90 nM)
Method in brief: as §1

[8] = test system: PPARg:RXRa 270nM:90nM, anti-RXR (NR concentration 270 nM, RXRa partner concentration 90 nM)
Method in brief: as §1

[9] = test system: PPARg:RXRa 30nM:10nM, anti-RXR (NR concentration 30 nM, RXRa partner concentration 10 nM)
Method in brief: as §1

[10] = test system: PPARg:RXRa 90nM:30nM, anti-RXR (NR concentration 90 nM, RXRa partner concentration 30 nM)
Method in brief: as §1

[11] = test system: PPARg:RXRa DBDmut IVT, anti-RXR (DBD mutation: RXRa K156A/R161A, NR concentration 270 nM, RXRa partner concentration 90 nM)
Method in brief: as §1

[12] = test system: PPARg:RXRa IVT, anti-PPARg (NR concentration 270 nM, RXRa partner concentration 90 nM)
Method in brief: as §1

[13] = test system: PPARg DBDmut:RXRa IVT, anti-PPARg (DBD mutation: PPARg1 K132A/R137A, NR concentration 270 nM, RXRa partner concentration 90 nM)
Method in brief: as §1

[14] = test system: PPARg DBDmut IVT, anti-PPARg (DBD mutation: PPARg1 K132A/R137A, NR concentration 270 nM)
Method in brief: as §1

[15] = test system: PPARg homodimer (NR concentration 180 nM)
Method in brief: as §1

[16] = test system: PXR:RXRa (NR concentration 270 nM, RXRa partner concentration 90 nM)
Method in brief: as §1

[17] = test system: PXR homodimer (NR concentration 270 nM)
Method in brief: as §1

[18] = test system: RARa:RXR (NR concentration 270 nM, RXRa partner concentration 90 nM)
Method in brief: as §1

[19] = test system: RARa homodimer (NR concentration 270 nM)
Method in brief: as §1

[20] = test system: RARb:RXRa (NR concentration 270 nM, RXRa partner concentration 90 nM)
Method in brief: as §1

Sequence	PBM binding z-score [1]	PBM binding z-score [2]	PBM binding z-score [3]	PBM binding z-score [4]	PBM binding z-score [5]	PBM binding z-score [6]	PBM binding z-score [7]	PBM binding z-score [8]	PBM binding z-score [9]	PBM binding z-score [10]	PBM binding z-score [11]	PBM binding z-score [12]	PBM binding z-score [13]	PBM binding z-score [14]	PBM binding z-score [15]	PBM binding z-score [16]	PBM binding z-score [17]	PBM binding z-score [18]	PBM binding z-score [19]	PBM binding z-score [20]
AATACAGGGTCAACGTAGGCCAGAGTACGCACAG	7.15	6.18	1.92	4.41	1.47	5.88	6.89	6.32	2.82	4.85	3.16	4.2	1.64	1.2	2.78	5.23	0.288	5.45	1.71	4.6
AATACAGGGTCACTAGGCCAGATTAGGTACGAAT	6.03	5.16	1.09	4.11	1.11	5.92	7.81	6.39	3.62	5.04	3.7	5.68	1.98	3.15	2.45	3.32	0.427	4.17	0.909	4.09
GCTTGTAGATCAAAGTTAAGAAAGACTAAGCTAA	-0.479	-0.533	-0.585	-0.487	-0.917	1.18	2.55	4.31	2.13	4.45	0.918	0.871	-0.419	0.433	-0.72	-0.462	-0.397	-0.522	-0.688	-0.479
TCGAGTAGGTGAGTCGGGGCATTCAGCCAACATA	-0.0608	-0.132	-0.66	0.164	-0.758	0.821	0.173	0.652	0.673	0.803	3.41	2.92	-0.294	-0.634	-0.137	-0.178	-0.0256	-0.138	-0.397	0.298
ATCGATAGGTCGTGAGGTGAGTATACAGAAAGGC	1.25	1.3	-0.0722	1.07	0.187	2.43	1.32	1.08	0.506	0.989	-0.14	1.35	1	0.371	0.792	1	0.158	1.94	0.167	1.97
GCGACGGGGGCAAAGCAGGTTACCATAAGGTTGG	3.46	4.5	0.414	4.42	5.27	4	1.96	3.58	1.84	3.04	2.39	4.59	4.08	8.05	1.37	3.8	1.1	2.78	0.26	2.88
AGAATGAGGTTATTAAGATCAGGGACTTGCGGTC	1.59	1.49	0.193	1.13	0.02	2.5	1.59	1.87	0.187	1.08	3.54	2.69	0.364	0.0807	0.911	1.15	0.684	1.36	0.425	1.37
GCTATTAGTTGAAAGGGGAACCGAATGATTCTCG	0.138	0.218	-0.112	-0.0843	-0.157	0.798	1.19	3.07	1.25	2.62	0.8	0.272	-0.324	-0.088	0.558	-0.107	0.237	0.154	0.912	0.185
CTCGAAAGTTCGTGCTCAGGTGAGTATACCAAAC	0.841	1	0.162	1.03	-0.134	1.39	-0.262	0.502	0.0705	0.433	-0.18	0.443	-0.211	0.0374	0.564	1.4	0.241	1.64	-0.0689	2.06
CCTCGGAGGACAACAGGAGGGCAGAGCTGCCAGA	-0.363	-0.203	-0.39	-0.91	-0.963	-0.724	-0.101	-1.25	-1.32	-1.32	-0.405	-0.306	-2.18	-1.69	-0.00297	-0.394	-0.631	-0.517	-0.328	1.73
ACTTACGGGTCCACGAGGTTATAGCACGCGTATA	0.87	0.822	0.478	1.39	0.189	1.6	1.01	0.696	0.165	0.469	0.0725	0.67	0.473	0.278	0.407	1.48	1.01	1.8	0.384	1.15
TGTCAAAGTTCAAAGGTAACGTACGTATCCACAC	7.21	6.37	4.32	4.74	1.52	5.75	8.65	7.29	4.86	7.11	0.385	4.52	2.01	1.18	3.53	5.63	3	6.3	1.11	4.92
CTACGAAGGTGAACAAGGTCGTTGATTACTATTC	1.63	1.54	0.18	1.91	-0.34	2.66	0.958	1.03	-0.0387	0.552	2.27	2.28	0.435	0.389	0.63	2.98	1.39	2.46	0.451	2.33
TGAATGAGATTATAAGATCAGGGAACGTTGCAAA	-0.81	-0.599	-0.661	-0.508	-0.369	-0.202	0.324	0.0746	0.527	0.406	-1.28	-0.236	0.555	0.576	-1.31	-0.518	-0.193	-0.548	0.0948	-1.13
AGAATTAGGTTATACGTAGATCAGGGAAGAAAGT	0.495	0.704	0.321	0.628	0.596	2.29	2.76	2.95	1.74	2.58	6.81	4.61	1.46	1.36	1.25	0.291	0.914	0.687	0.896	0.776
ATCTCTAGGCAAAAGTTCAGTGAATCCCGAGGAT	0.235	0.757	0.751	0.584	0.319	2.96	5.41	6.14	5.06	6.01	0.185	1.61	0.694	0.529	1.05	1.5	1.04	0.864	-0.11	2.33
GGAACGAGGGCAAAGTGGATAGCATCTGTCGACG	0.8	0.482	-0.564	0.23	-0.66	2.86	4.34	5.37	3.71	5.67	3.95	3.72	0.652	0.661	1.42	0.489	0.241	0.674	-0.182	2.27
GCTATCAGGCCATTTGGGTCACTCAATGACGGGC	0.309	0.382	-0.0509	0.286	0.109	1.73	0.893	0.805	-0.227	0.276	2.06	2.59	-0.109	-0.362	0.448	1.01	0.354	1.2	-0.0153	1.87
TCTATTAGTTGAAGGGAAACCGACGAGTCCGTTT	0.681	0.912	0.189	0.65	0.644	0.587	-0.183	2.13	4.34	3.16	2.49	-0.0119	0.417	1.24	1.32	0.508	0.678	0.362	1.42	0.377
CGTACTAGGTCAGAACAGGACAGTGAAGGATGAT	1.43	1.05	0.203	0.274	-0.0494	2.29	4.39	3.35	1.31	2.31	6.87	6.46	1.58	0.904	1.06	1.05	0.324	1.26	0.637	3.05
CCTTACGGGTCATTGACAGGTTATAGCATTTGGA	5.92	4.79	1.1	3.85	0.271	5.27	3.6	4.06	1.55	2.75	2.34	2.72	0.642	0.325	2.77	3.94	0.591	4.67	0.122	3.64
CCTTACGAGTCAAGGTTATAGCACGGGTGGTACG	0.585	0.946	-0.0296	0.739	0.332	1.28	0.716	0.135	-0.0857	-0.0269	-0.121	0.156	-0.0742	-0.146	1.14	0.823	0.506	0.888	0.784	1.07
ATCTCTAGCTAACAAGTTCAGTGAAAGAGAGGAC	0.604	0.71	0.538	0.504	0.838	0.381	0.2	-0.0606	0.335	0.17	-0.615	0.373	0.64	1.17	0.988	1.36	1.62	0.744	1.13	1.15
TCATATAGGTAAATGCTAGGTGAATGTCCGATCT	0.466	0.779	0.287	0.767	0.0198	1.39	0.932	2.17	3.49	2.66	3.97	2.57	0.725	1.15	0.769	0.548	0.635	1.02	1.27	0.461
TAGCCTAGGTCATGGGCCAGTACACCACGCGAAC	4.77	3.08	0.269	2.41	0.439	4.05	3.9	3.76	1.09	2.8	1.78	3.17	1.24	-0.494	1.72	1.62	-0.215	2.77	0.343	3.92
CGTCAAAGTTCAACTAAGGTAACGTTAAGCACGC	7.22	6.43	4.8	4.26	2.3	5.14	5.07	5.53	2.21	4.37	0.539	2.1	1.06	1.28	3.26	5.84	4.4	4.54	2.15	5.22
CCTACTGGGCCACGAATGGTCATTGATTCAGTGA	-0.465	-0.465	-0.579	-0.606	-1.07	0.398	1.18	1.19	-0.142	0.398	5.35	5.07	-0.0715	0.085	0.236	-0.684	-0.838	-0.385	-0.616	0.436
TGAATGGGGTTAAAGATCAGGGAACGTGGCGTCG	5.11	3.48	0.361	4.01	3.3	5.61	6.88	7.24	5.21	7.51	2.89	3.96	1.84	2.48	2.38	3.45	1.64	5	1.66	2.43
GCGACTGGGACAAAGCAGGTTACCATAAGGTTGG	-0.198	-0.314	-0.305	-0.479	-0.971	0.611	0.76	0.524	-0.332	-0.0419	2.44	1.83	-0.413	-1.3	0.0292	0.0506	-0.224	0.493	-0.37	0.0729
